GLS inhibitor: blocks human kidney-isoform glutaminase activity. GLS enzymatic activity, qHTS titration. Potency, µM (highest dose often 45.5 µM), hits mostly inhibitors. 410,000 tested, 0.21% active
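Assay buffer: 45 mM KH2PO4 pH 8.2, 0.02% Tween-20. hKGA acts on L-glutamine (1 mM solution added); product glutamate is reported by an oxidase/peroxidase Amplex Red coupling, with fluorescence taken at baseline and 30 min.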
G9a block: G9a (human) methyltransferase inhibition. Q96KQ7. 350,000 tested, 8.8% active. G9a H3K9 monomethylation, AlphaScreen, 2 h. AID 504332. Potency, µM (titrated, usually from 102 µM), usual class: inhibitors; note: nearly all actives have a fitted effect of over 75% in size
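Step 1: enzyme (final 20 nM) with compound, 15 min RT. Step 2: substrate peptide 500 nM and SAM 20 uM, 2 h RT. Step 3: anti-H3K9me1 antibody and AlphaScreen beads, 10 min, then plate read.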
L3MBTL1 block: inhibitors of human L3MBTL1. Q9Y468. AlphaScreen L3MBTL1–H3K9me1 peptide binding. Potency, µM (series often up to 57.1 µM), hits mostly inhibitors. 230,000 tested, 0.66% active; note: nearly all actives have a fitted effect of over 60% in size
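AlphaScreen assay: L3MBTL1 (50 nM final) was preincubated 30 min at room temperature with biotinylated H3(1-15)K9me1 peptide (75 nM final), then 30 min with library compounds; streptavidin donor and nickel chelate acceptor beads (10 ug/mL final) added, 30 min dark.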
BAZ2B block: blocks human BAZ2B | 360,000 tested, 4.4% active | Potency, µM (top dose mostly 114 µM), most hits filed as inhibitors | Q9UIF8 | AID 504333 | AlphaScreen BAZ2B-H3K14Ac peptide displacement; note: nearly all actives have a fitted effect of over 60% in size
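AlphaScreen displacement: compounds (up to 110uM) incubated 30 min at room temperature with a preformed 50 nM BAZ2B/50 nM biotinylated H3K14Ac peptide complex in PBS pH 7.4 with Tween-20. Donor and acceptor beads at 10 ug/mL final added, 20 min light-protected before reading.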
JMJD2A Tudor: inhibitors of human JMJD2A Tudor domain. O75164. AID 504339. Potency, µM (titrated, usually from 114 µM), actives largely listed as inhibitors. AlphaScreen JMJD2A-Tudor / H3K4me3 peptide binding. 390,000 tested, 4.4% active; note: nearly all actives have a fitted effect of over 50% in size
HP1b binding inh: blocks HP1-beta chromodomain binding to methylated histone tails; AlphaScreen HP1-beta / biotin-H3K9me3 peptide binding; Potency, µM (titrated, usually from 114 µM), usual class: inhibitors; 390,000 tested, 0.56% active; AID 540317; note: nearly all actives have a fitted effect of over 70% in size
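HP1-beta protein (50 nM final) preincubated 30 min at room temperature with biotinylated H3(1-18)K9me3 peptide (50 nM) in PBS pH 7.4, 0.01% Tween-20, then compound added for 30 min. AlphaScreen streptavidin donor/nickel chelate acceptor beads (10 ug/mL final), 30 min dark, luminescence read.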
Each line names hits and unclear results; the compound was inactive in the other large screens. This is a sample that favours compounds with a hit; in the whole collection about 10% have one here. Calls come from the whole dose curve; as a rule, active = well fitted curve in the direction sought with a large enough effect; inconclusive = small, poorly fitted or top-dose-only effect, or another doubt; inactive = no such curve, though single readings can be large; an effect the other way counts as inactive or inconclusive.

Cc1nn(CC(=O)N2CCC(C)CC2)c(=O)c2cc3occc3n12	none (no result: L3MBTL1 block)
COc1cc(CNC2CCCCCCC2)cc(Cl)c1OC	none
COc1ccc2cc(C(c3nnnn3C(C)(C)C)N3CCc4ccccc4C3)c(=O)[nH]c2c1 (stereo not given)	G9a block inconclusive (no result: GLS inhibitor, JMJD2A Tudor, HP1b binding inh)
Cc1c(C(=O)OCC(C)C)[nH]c2c1C(=O)CC(c1ccco1)C2 (stereo not given)	G9a block 40µM, L3MBTL1 block inconclusive, BAZ2B block 50µM, JMJD2A Tudor inconclusive
Cc1cccc(NC(=O)c2c(NC(=O)c3ccccc3)sc3c2CCC3)c1	none (no result: L3MBTL1 block)
O=C1S/C(=C\C=C\c2ccco2)C(=O)N1c1ccc(O)cc1	GLS inhibitor inconclusive, G9a block 40µM, L3MBTL1 block 16µM, BAZ2B block 45µM, JMJD2A Tudor inconclusive, HP1b binding inh inconclusive
Cc1cc(C)c2c(c1)C1C=CCC1C(c1ccc(S(=O)(=O)N3CCOCC3)cc1)N2 (stereo not given)	G9a block 8.9µM
O=C1CN(C(=O)c2ccc(S(=O)(=O)N3CCCC3)cc2)C(c2ccc(F)cc2)c2cc(Br)ccc2N1 (stereo not given)	none (no result: L3MBTL1 block)
COc1ccc(N2CCN(C(c3cccs3)C(C)NS(=O)(=O)c3ccccc3)CC2)cc1 (stereo not given)	G9a block inconclusive, L3MBTL1 block inconclusive, BAZ2B block 25µM, JMJD2A Tudor 10µM
CCOc1ccc(-c2ccc(NS(=O)(=O)c3cc(C)c(C)cc3C)cc2)nn1	none (no result: L3MBTL1 block)
Cc1cccc(/C=N/n2c(C)nnc2C)c1	G9a block inconclusive
O=C1CCc2cc(S(=O)(=O)Nc3ccc(Cl)cc3)ccc2N1	none (no result: GLS inhibitor, G9a block, L3MBTL1 block, BAZ2B block, HP1b binding inh)
Cc1ccc(C(=O)Nc2ccc(S(=O)(=O)NCc3ccco3)cc2)cc1	G9a block inconclusive, BAZ2B block inconclusive, JMJD2A Tudor inconclusive (no result: L3MBTL1 block)
CCOc1ccc(C(=O)N2CCN(c3ncccn3)CC2)cc1	none (no result: G9a block, L3MBTL1 block, BAZ2B block)
O=C(CCCN1C(=O)/C(=C/c2cccs2)SC1=S)Nc1ccccn1	G9a block inconclusive, L3MBTL1 block 35µM, BAZ2B block inconclusive, JMJD2A Tudor inconclusive, HP1b binding inh inconclusive
O=C(Nc1ccc([N+](=O)[O-])c(NC(=O)C2CCCO2)c1)C1CCCO1 (stereo not given)	G9a block inconclusive, L3MBTL1 block inconclusive
CC(c1n[nH]c(=S)n1-c1ccccc1)N1CCCCC1 (stereo not given)	GLS inhibitor inconclusive, G9a block 18µM, JMJD2A Tudor 7.1µM
CCN(CC)c1ccc(C2Nc3cccc4cccc(c34)N2)c(O)c1	G9a block 32µM, L3MBTL1 block inconclusive, BAZ2B block 11µM, JMJD2A Tudor 35µM, HP1b binding inh inconclusive
Cc1ccc(NC(=O)COc2coc(CN3c4ccccc4CC3C)cc2=O)c(C)c1 (stereo not given)	G9a block 50µM, BAZ2B block inconclusive, JMJD2A Tudor inconclusive
O=C(c1ccc2c(Cl)c3c(nc2c1)CCCC3)N1CCN(c2ccccc2F)CC1	G9a block inconclusive (no result: L3MBTL1 block)
COc1ccc(N2CCN(Cc3cc(=O)c(OCC(=O)NC4CCCC4)co3)CC2)cc1	G9a block 56µM
O=C(CNCC1CCCO1)Nc1ccc(N2CCCCCC2)cc1 (stereo not given)	G9a block inconclusive, BAZ2B block 35µM, JMJD2A Tudor 3.2µM, HP1b binding inh 14µM (no result: L3MBTL1 block)
CCCNC(=O)c1c(C)nn(-c2cccc(C)c2)c1-n1cccc1	none (no result: L3MBTL1 block)
COc1ccc(-c2nn3c(=O)cc(CN4CCN(C(=O)c5ccc(C(C)(C)C)cc5)CC4)nc3s2)cc1	none (no result: L3MBTL1 block)
CCNC(=O)C(=O)N/N=C/c1cc([N+](=O)[O-])ccc1O	BAZ2B block 8.91µM, JMJD2A Tudor 14.1µM (no result: L3MBTL1 block)
CC1=C(c2ccc(NN=C(C#N)C#N)cc2)NNC(=O)C1	G9a block inconclusive (no result: L3MBTL1 block, BAZ2B block, JMJD2A Tudor, HP1b binding inh)
Cc1cnc2c3c(cc(Cl)c2c1)-c1ccccc1S(=O)(=O)N3	JMJD2A Tudor 20µM (no result: GLS inhibitor, G9a block, L3MBTL1 block, BAZ2B block)
O=C(CS(=O)(=O)c1ccccc1)Nc1ccc(Cl)cn1	none (no result: L3MBTL1 block)
COc1ccc(/C=C2\SC(=S)N(CCCC(=O)Nc3ccc(C(=O)O)cc3)C2=O)cc1OC	BAZ2B block 50.1µM, JMJD2A Tudor inconclusive (no result: G9a block, L3MBTL1 block)
O=C(Nc1ccccc1C(=O)Nc1ccccc1C(=O)O)c1ccccc1	none (no result: L3MBTL1 block)
[O][C@H]1[C@@H](O)[C@@H](CO)O[C@@H](O[C@@H]2[C@@H]3OC[C@H]2O[C@H](O[C@@H]2[C@@H](O)[C@H](C[C@@H]4[C@@H]5OC[C@H]4O[CH][C@@H]5O)O[C@H](CO)[C@@H]2OS(=O)(=O)O)[C@@H]3OS(=O)(=O)O)[C@@H]1O	G9a block 15.8µM (no result: GLS inhibitor, L3MBTL1 block, BAZ2B block, JMJD2A Tudor, HP1b binding inh)
C#CCOCCOCCOCCNc1nc(N2CCN(C(=O)CCCCCCCCCCNC(=O)[C@H](CCCCN)n3cc(C)nn3)CC2)nc(N2CCN(C(=O)CCCCCCCCCCNC(=O)[C@@H]([C@H](C)CC)n3cc(CCCCCN)nn3)CC2)n1	BAZ2B block 56µM (no result: GLS inhibitor, JMJD2A Tudor, HP1b binding inh)
